{"source": "ChEMBL document CHEMBL2218924", "about": "“A broad activity screen in support of a chemogenomic map for kinase signalling research and drug discovery” (Biochem J, 2013)", "key": {"[1]": {"target": "Tyrosine-protein kinase SYK (Homo sapiens) (UniProt P43405)", "details": "at 10 µM"}, "[2]": {"target": "T1, Mitogen-activated protein kinase kinase kinase 7 (Homo sapiens) (UniProt O43318)", "T1 sequence (whole entry)": "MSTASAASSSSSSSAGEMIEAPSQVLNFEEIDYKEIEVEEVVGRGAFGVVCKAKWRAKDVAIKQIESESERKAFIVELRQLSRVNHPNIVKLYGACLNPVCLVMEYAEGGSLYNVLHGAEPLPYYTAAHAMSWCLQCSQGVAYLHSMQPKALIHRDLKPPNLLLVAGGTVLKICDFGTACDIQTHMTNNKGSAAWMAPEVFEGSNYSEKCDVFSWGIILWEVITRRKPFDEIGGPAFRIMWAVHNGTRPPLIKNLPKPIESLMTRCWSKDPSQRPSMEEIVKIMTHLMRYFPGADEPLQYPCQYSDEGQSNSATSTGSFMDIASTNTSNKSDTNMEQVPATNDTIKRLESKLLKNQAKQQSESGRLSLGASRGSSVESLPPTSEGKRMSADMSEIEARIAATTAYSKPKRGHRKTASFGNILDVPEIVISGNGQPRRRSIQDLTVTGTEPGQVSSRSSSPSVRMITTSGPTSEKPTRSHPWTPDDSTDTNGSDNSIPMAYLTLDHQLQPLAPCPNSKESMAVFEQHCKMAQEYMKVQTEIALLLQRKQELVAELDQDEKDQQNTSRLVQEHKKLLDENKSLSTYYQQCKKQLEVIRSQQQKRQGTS", "details": "at 1 µM"}, "[3]": {"target": "T1, Mitogen-activated protein kinase kinase kinase 7 (Homo sapiens)", "details": "at 10 µM"}, "[4]": {"target": "T2, Serine/threonine-protein kinase TAO1 (Homo sapiens) (UniProt Q7L7X3)", "T2 sequence (whole entry)": "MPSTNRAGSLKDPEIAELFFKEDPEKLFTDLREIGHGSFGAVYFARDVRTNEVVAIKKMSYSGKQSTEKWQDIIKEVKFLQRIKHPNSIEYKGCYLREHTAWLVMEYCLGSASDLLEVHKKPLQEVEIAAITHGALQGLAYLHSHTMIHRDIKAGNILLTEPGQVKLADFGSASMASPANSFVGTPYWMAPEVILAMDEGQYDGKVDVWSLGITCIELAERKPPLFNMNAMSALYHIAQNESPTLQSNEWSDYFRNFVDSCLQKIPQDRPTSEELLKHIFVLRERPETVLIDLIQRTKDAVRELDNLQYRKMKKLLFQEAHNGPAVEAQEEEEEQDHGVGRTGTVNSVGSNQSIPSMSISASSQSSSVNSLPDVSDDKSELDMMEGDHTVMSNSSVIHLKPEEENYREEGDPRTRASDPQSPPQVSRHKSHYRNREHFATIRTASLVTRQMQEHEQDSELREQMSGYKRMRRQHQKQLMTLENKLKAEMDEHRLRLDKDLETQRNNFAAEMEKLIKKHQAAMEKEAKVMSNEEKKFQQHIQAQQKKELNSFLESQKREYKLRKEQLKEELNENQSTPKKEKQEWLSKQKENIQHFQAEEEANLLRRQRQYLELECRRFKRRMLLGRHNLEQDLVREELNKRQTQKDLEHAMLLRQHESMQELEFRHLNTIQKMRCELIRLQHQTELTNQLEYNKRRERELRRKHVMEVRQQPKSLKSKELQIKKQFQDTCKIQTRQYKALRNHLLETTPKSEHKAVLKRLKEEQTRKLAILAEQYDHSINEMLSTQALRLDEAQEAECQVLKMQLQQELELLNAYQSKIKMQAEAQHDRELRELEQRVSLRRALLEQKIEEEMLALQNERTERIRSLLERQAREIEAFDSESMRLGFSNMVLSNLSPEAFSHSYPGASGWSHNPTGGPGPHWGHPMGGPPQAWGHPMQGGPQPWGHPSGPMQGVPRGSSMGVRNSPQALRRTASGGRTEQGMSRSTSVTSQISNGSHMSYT", "details": "at 1 µM"}, "[5]": {"target": "T2, Serine/threonine-protein kinase TAO1 (Homo sapiens)", "details": "at 10 µM"}, "[6]": {"target": "T3, Serine/threonine-protein kinase TAO2 (Homo sapiens) (UniProt Q9UL54)", "T3 sequence (whole entry)": "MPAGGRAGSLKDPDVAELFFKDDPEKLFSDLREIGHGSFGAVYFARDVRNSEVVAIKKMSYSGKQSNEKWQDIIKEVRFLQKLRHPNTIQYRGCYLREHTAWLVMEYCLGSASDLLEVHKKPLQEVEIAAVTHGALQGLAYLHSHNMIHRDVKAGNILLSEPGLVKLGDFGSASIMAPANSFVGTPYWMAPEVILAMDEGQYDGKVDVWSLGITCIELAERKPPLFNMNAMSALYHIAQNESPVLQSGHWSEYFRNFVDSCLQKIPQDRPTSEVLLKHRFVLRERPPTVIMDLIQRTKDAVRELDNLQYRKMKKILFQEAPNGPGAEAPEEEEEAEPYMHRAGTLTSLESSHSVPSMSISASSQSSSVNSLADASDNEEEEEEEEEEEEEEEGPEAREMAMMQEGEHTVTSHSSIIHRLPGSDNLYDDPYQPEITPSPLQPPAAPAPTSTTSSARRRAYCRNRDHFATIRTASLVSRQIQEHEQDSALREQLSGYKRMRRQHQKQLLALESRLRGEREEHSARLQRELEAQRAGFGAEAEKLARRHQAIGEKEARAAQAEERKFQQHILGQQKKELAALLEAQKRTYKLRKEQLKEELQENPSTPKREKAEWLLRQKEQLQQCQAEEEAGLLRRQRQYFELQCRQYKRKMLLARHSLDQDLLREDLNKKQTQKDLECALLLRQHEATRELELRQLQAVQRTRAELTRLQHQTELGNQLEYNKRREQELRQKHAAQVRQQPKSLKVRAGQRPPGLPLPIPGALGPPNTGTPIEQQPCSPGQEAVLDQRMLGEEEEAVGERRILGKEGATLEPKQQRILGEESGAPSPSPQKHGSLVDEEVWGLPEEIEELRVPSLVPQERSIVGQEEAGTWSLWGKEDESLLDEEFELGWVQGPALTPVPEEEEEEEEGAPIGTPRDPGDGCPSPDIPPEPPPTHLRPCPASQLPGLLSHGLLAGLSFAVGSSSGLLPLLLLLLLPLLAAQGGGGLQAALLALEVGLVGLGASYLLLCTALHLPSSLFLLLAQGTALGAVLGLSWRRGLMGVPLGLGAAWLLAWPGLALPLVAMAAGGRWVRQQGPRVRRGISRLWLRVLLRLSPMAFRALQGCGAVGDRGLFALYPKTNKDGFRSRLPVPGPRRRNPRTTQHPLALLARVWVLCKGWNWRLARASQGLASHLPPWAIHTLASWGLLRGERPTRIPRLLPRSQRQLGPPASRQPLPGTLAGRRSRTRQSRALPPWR", "details": "at 1 µM"}, "[7]": {"target": "T3, Serine/threonine-protein kinase TAO2 (Homo sapiens)", "details": "at 10 µM"}, "[8]": {"target": "T4, Serine/threonine-protein kinase TAO3 (Homo sapiens) (UniProt Q9H2K8)", "T4 sequence (whole entry)": "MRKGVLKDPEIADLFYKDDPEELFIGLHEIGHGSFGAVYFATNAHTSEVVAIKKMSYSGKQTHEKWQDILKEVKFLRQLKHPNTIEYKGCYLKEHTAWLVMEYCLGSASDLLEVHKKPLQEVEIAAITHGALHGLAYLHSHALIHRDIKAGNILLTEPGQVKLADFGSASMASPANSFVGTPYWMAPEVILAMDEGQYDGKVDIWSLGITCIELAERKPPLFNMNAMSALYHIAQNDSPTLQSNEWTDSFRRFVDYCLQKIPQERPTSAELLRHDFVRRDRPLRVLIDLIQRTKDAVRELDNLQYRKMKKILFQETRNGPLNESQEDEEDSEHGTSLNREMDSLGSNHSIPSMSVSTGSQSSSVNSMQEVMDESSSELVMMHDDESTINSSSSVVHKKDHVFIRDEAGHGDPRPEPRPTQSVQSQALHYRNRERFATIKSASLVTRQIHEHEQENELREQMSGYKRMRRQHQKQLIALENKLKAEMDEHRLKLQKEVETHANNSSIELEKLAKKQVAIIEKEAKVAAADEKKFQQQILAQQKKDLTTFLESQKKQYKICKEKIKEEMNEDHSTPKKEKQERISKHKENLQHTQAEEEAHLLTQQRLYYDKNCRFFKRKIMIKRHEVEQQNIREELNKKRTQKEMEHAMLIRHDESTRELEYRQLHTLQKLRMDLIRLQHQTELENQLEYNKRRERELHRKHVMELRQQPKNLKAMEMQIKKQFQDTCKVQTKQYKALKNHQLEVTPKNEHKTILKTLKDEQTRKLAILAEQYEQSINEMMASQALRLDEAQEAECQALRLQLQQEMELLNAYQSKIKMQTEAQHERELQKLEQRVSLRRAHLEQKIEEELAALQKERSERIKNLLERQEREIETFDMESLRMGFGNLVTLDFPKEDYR", "details": "at 1 µM"}, "[9]": {"target": "T4, Serine/threonine-protein kinase TAO3 (Homo sapiens)", "details": "at 10 µM"}, "[10]": {"target": "T5, Serine/threonine-protein kinase TBK1 (Homo sapiens) (UniProt Q9UHD2)", "T5 sequence (whole entry)": "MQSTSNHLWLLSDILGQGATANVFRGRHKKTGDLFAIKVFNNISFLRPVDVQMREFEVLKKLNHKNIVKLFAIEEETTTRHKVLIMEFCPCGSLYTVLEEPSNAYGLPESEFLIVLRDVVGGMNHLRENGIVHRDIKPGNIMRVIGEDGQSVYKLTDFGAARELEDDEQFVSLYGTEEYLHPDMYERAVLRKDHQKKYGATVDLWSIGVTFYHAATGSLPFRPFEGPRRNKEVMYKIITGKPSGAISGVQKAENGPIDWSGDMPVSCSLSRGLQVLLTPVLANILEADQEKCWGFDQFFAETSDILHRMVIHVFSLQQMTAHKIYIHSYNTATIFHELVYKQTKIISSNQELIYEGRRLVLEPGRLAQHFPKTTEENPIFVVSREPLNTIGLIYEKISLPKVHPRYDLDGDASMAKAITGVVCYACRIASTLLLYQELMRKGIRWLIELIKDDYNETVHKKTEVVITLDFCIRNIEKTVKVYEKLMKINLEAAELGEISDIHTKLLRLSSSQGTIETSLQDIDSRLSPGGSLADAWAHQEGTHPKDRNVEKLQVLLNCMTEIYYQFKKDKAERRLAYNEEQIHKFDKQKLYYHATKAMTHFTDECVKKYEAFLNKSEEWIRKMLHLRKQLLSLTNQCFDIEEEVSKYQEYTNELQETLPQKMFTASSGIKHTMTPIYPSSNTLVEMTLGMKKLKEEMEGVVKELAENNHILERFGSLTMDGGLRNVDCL", "details": "at 1 µM"}}, "data": [{"smiles": "CC(C)n1cnc2c(NCc3ccccc3)nc(NCCCO)nc21", "values": [{"measurement": "residual activity", "setting": "[1]", "result": 105, "unit": "%"}, {"measurement": "residual activity", "setting": "[2]", "result": 96, "unit": "%"}, {"measurement": "residual activity", "setting": "[3]", "result": 92, "unit": "%"}, {"measurement": "residual activity", "setting": "[4]", "result": 87, "unit": "%"}, {"measurement": "residual activity", "setting": "[5]", "result": 81, "unit": "%"}, {"measurement": "residual activity", "setting": "[6]", "result": 100, "unit": "%"}, {"measurement": "residual activity", "setting": "[7]", "result": 101, "unit": "%"}, {"measurement": "residual activity", "setting": "[8]", "result": 97, "unit": "%"}, {"measurement": "residual activity", "setting": "[9]", "result": 88, "unit": "%"}, {"measurement": "residual activity", "setting": "[10]", "result": 79, "unit": "%"}]}]}
